Measurements reported in PubChem BioAssay (NCI).
About 83,000 compounds went through this panel and 20% of them were active in at least one assay; those are over-represented in the sample as a whole.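 Single-concentration screen, 48 h exposure, 96-well plates. Endpoint: percent growth. Below 10 = active.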 Active and inactive are the calls of the source.

How the values were obtained:
Assay in all cases: NCI-60 one-dose screen, 48 h (100 = growth as untreated, 0 = no growth, -100 = all killed)
Conditions in all cases: 10 µM unless noted
SK-MEL-2 melanoma = tested on: SK-MEL-2 melanoma
EKVX NSCLC = tested on: EKVX NSCLC
SN12C renal = tested on: SN12C renal
UO-31 renal = tested on: UO-31 renal
TK-10 renal = tested on: TK-10 renal
ACHN renal = tested on: ACHN renal
CAKI-1 renal = tested on: CAKI-1 renal
A498 renal = tested on: A498 renal
CCRF-CEM leukemia = tested on: CCRF-CEM leukemia
MOLT-4 leukemia = tested on: MOLT-4 leukemia

Measured: growth

NS(=O)(=O)c1ccc(CN=C2NC(=O)S/C2=C\c2ccc(Br)cc2)cc1
inactive: SK-MEL-2 melanoma 102% | EKVX NSCLC 103% | SN12C renal 97.1% | UO-31 renal 88.8% | TK-10 renal 108% | ACHN renal 102% | CAKI-1 renal 100% | A498 renal 102% | CCRF-CEM leukemia 95% | MOLT-4 leukemia 99.3%

O=C(Nc1ccccc1Cl)c1ccc(NC2=C(Cl)C(=O)N(C3CCCCC3)C2=O)cc1
inactive: SK-MEL-2 melanoma 104% [30 µM] | EKVX NSCLC 98.5% [30 µM] | SN12C renal 97.6% [30 µM] | UO-31 renal 75.8% [30 µM] | TK-10 renal 88.5% [30 µM] | ACHN renal 78.9% [30 µM] | CAKI-1 renal 20.5% [30 µM] | A498 renal 123% [30 µM] | CCRF-CEM leukemia 39.6% [30 µM] | MOLT-4 leukemia 40.8% [30 µM]

O=C1CC[C@H](c2ccc(O)c3c2C(=O)[C@@H]2O[C@@H]2C3=O)c2cccc(O)c21
inactive: SK-MEL-2 melanoma 69.5% | EKVX NSCLC 102% | SN12C renal 54.6% | A498 renal 85% | MOLT-4 leukemia 45.1%
active: UO-31 renal -77.4% | TK-10 renal 3.89% | ACHN renal -42% | CAKI-1 renal 2.61% | CCRF-CEM leukemia -2.85%

N#CCCN=Nc1c(O)[nH]c2ccc([N+](=O)[O-])cc12
inactive: SK-MEL-2 melanoma 95.6% | EKVX NSCLC 91.3% | SN12C renal 98.7% | UO-31 renal 76.9% | TK-10 renal 108% | ACHN renal 96.3% | CAKI-1 renal 86.1% | A498 renal 94.3% | CCRF-CEM leukemia 103% | MOLT-4 leukemia 100%

C=C1c2nc3ccccc3n2C=C(c2cccc(Cl)c2)N1Cc1ccc(OC)cc1
inactive: SK-MEL-2 melanoma 28.2% | SN12C renal 37% | TK-10 renal 30.8% | ACHN renal 49.2% | A498 renal 91.7% | CCRF-CEM leukemia 47.2%
active: EKVX NSCLC 8.8% | UO-31 renal 9.79% | CAKI-1 renal 3.02% | MOLT-4 leukemia 8.13%

O=S(=O)(Nc1ccc(I)cc1F)c1ccc(-c2cnc(C3CC3)o2)cc1
active: A498 renal -10%
inactive: SK-MEL-2 melanoma 40.7% | EKVX NSCLC 68.5% | SN12C renal 71.5% | UO-31 renal 70.1% | TK-10 renal 88.6% | ACHN renal 77.2% | CAKI-1 renal 40.9% | CCRF-CEM leukemia 61.1% | MOLT-4 leukemia 37.5%

Oc1ccccc1-c1nnc(CNc2ccc(Cl)cc2)o1
inactive: SK-MEL-2 melanoma 30.1% | EKVX NSCLC 38.9% | SN12C renal 40.6% | UO-31 renal 19% | TK-10 renal 44.7% | ACHN renal 12.7% | CAKI-1 renal 17% | A498 renal 77.9% | CCRF-CEM leukemia 11.8% | MOLT-4 leukemia 15.5%

Cn1cccc1-c1nc2c3c(ccc2[nH]1)C(=O)c1ccccc1C3=O
inactive: SK-MEL-2 melanoma 91.4% | EKVX NSCLC 65.2% | SN12C renal 91.9% | UO-31 renal 58.7% | TK-10 renal 98.7% | ACHN renal 80.7% | CAKI-1 renal 96.3% | A498 renal 88.7% | CCRF-CEM leukemia 78.9% | MOLT-4 leukemia 62.1%

C#Cc1cccc(NC(=O)c2ccccc2NC(=O)C=C)c1
inactive: SK-MEL-2 melanoma 104% [8.25 µM] | EKVX NSCLC 109% [8.25 µM] | SN12C renal 94% [8.25 µM] | UO-31 renal 85.6% [8.25 µM] | TK-10 renal 81.1% [8.25 µM] | ACHN renal 105% [8.25 µM] | CAKI-1 renal 97.3% [8.25 µM] | A498 renal 96.8% [8.25 µM] | CCRF-CEM leukemia 106% [8.25 µM] | MOLT-4 leukemia 102% [8.25 µM]

CCN(CC)CCCCNc1c2ccc(Cl)cc2nc2ccc(OC)cc12
inactive: TK-10 renal 15.4%
active: SK-MEL-2 melanoma 2.05% | EKVX NSCLC -8.96% | SN12C renal 4.57% | UO-31 renal -14.6% | ACHN renal -56.7% | CAKI-1 renal 9.92% | A498 renal -83.9% | CCRF-CEM leukemia -27.8% | MOLT-4 leukemia -22.2%

N#Cc1c(-c2ccc(Cl)cc2)nc(NN=Cc2ccco2)nc1N1CCOCC1
active: A498 renal -19.9%
inactive: SK-MEL-2 melanoma 82.3% | EKVX NSCLC 46.5% | SN12C renal 82.1% | UO-31 renal 27.1% | TK-10 renal 68.8% | ACHN renal 76.7% | CAKI-1 renal 62.8% | CCRF-CEM leukemia 88.7% | MOLT-4 leukemia 83%

O=C1c2cccc3cccc(c23)C(=O)N1CCCCN1CCN(CCCCOc2ccc(-c3nc4ccc(N5CCOCC5)cc4[nH]3)cc2)CC1
inactive: SK-MEL-2 melanoma 90.4% | EKVX NSCLC 91.7% | SN12C renal 94.7% | UO-31 renal 32.8% | TK-10 renal 114% | ACHN renal 104% | CAKI-1 renal 79.8% | A498 renal 111% | CCRF-CEM leukemia 30.8% | MOLT-4 leukemia 52.3%

O=C1Nc2c(ccc(Cl)c2Cl)/C1=C\c1cc(C(F)(F)F)cc(C(F)(F)F)c1
active: ACHN renal 8.13% | CAKI-1 renal 8.62% | A498 renal -23.7% | MOLT-4 leukemia -14.2%
inactive: SK-MEL-2 melanoma 38.4% | EKVX NSCLC 26.9% | SN12C renal 14.2% | UO-31 renal 16.6% | TK-10 renal 26% | CCRF-CEM leukemia 30.8%

O=C1c2cccc3cccc(c23)C(=O)N1CCCCCN1CCN(CCCCCOc2ccc(-c3nc4ccc(N5CCOCC5)cc4[nH]3)cc2)CC1
active: UO-31 renal 4.03% | CCRF-CEM leukemia -17.9% | MOLT-4 leukemia -54.4%
inactive: SK-MEL-2 melanoma 87.4% | EKVX NSCLC 105% | SN12C renal 108% | TK-10 renal 106% | ACHN renal 111% | CAKI-1 renal 59.4% | A498 renal 117%

O=C(N=Nc1c(O)[nH]c2ccc(Br)cc12)c1cc(-c2ccccc2)on1
inactive: SK-MEL-2 melanoma 95.6% | EKVX NSCLC 91.3% | SN12C renal 100% | UO-31 renal 90.5% | TK-10 renal 108% | ACHN renal 103% | CAKI-1 renal 88.7% | A498 renal 77.6% | CCRF-CEM leukemia 102% | MOLT-4 leukemia 100%

Fc1ccc2[nH]cc(SSc3c[nH]c4ccc(F)cc34)c2c1
inactive: SK-MEL-2 melanoma 62.8% | EKVX NSCLC 14.2% | SN12C renal 65.1% | UO-31 renal 21.5% | TK-10 renal 84.6% | ACHN renal 55.1% | CAKI-1 renal 32.6% | A498 renal 35% | CCRF-CEM leukemia 15.9% | MOLT-4 leukemia 14%

O=CNc1ccc2c(c1)Cc1cccc(NC=O)c1-2
inactive: SK-MEL-2 melanoma 106% | EKVX NSCLC 80.4% | SN12C renal 95.8% | UO-31 renal 78.8% | TK-10 renal 98.7% | ACHN renal 85.8% | CAKI-1 renal 93% | A498 renal 105% | CCRF-CEM leukemia 107% | MOLT-4 leukemia 75%

Cc1cc(C)nc(SC2=C(Nc3ccc(C)c(Cl)c3)C(=O)N(Cc3ccccc3)C2=O)n1
inactive: SK-MEL-2 melanoma 85.3% [30 µM] | EKVX NSCLC 52.7% [30 µM] | SN12C renal 66.9% [30 µM] | UO-31 renal 16.7% [30 µM] | TK-10 renal 84.8% [30 µM] | ACHN renal 81% [30 µM] | CAKI-1 renal 54.3% [30 µM] | A498 renal 69.5% [30 µM] | CCRF-CEM leukemia 35.3% [30 µM]
active: MOLT-4 leukemia 7.47% [30 µM]

Cc1ccc(C2Oc3ccccc3C3CC(c4cccs4)=NN32)cc1 (stereo not given)
inactive: SK-MEL-2 melanoma 98.2% | EKVX NSCLC 80.9% | SN12C renal 92.5% | UO-31 renal 65.3% | TK-10 renal 108% | ACHN renal 98.7% | CAKI-1 renal 82.3% | A498 renal 107% | CCRF-CEM leukemia 95.3% | MOLT-4 leukemia 97.5%

C=C(C)[C@@H]1CC[C@]2(C(=O)OC)CC[C@]3(C)[C@H](CC[C@@H]4[C@@]5(C)C/C(=C/c6cccc(I)c6)C(=O)C(C)(C)[C@@H]5CC[C@]43C)[C@@H]12
inactive: SK-MEL-2 melanoma 103% | EKVX NSCLC 94.6% | SN12C renal 101% | UO-31 renal 85.2% | TK-10 renal 101% | ACHN renal 90.8% | CAKI-1 renal 82% | A498 renal 116% | CCRF-CEM leukemia 97.9% | MOLT-4 leukemia 95.8%

CC(C)(C)c1cc(C(C)(C)C)cc(S(=O)(=O)Nc2cc3ccccc3cc2C(=O)NCCN)c1
active: A498 renal -2.57%
inactive: SK-MEL-2 melanoma 62.3% | EKVX NSCLC 89.5% | SN12C renal 46.6% | UO-31 renal 53.2% | TK-10 renal 78.8% | ACHN renal 70.9% | CAKI-1 renal 64% | CCRF-CEM leukemia 57.7% | MOLT-4 leukemia 77%

O=C1/C(=C/c2ccc(Cl)cc2)SC(=S)N1CCc1ccc(O)cc1
inactive: SK-MEL-2 melanoma 99.7% | EKVX NSCLC 93.8% | SN12C renal 80.2% | UO-31 renal 54.6% | TK-10 renal 80.5% | ACHN renal 99.1% | CAKI-1 renal 81.3% | A498 renal 87.6% | CCRF-CEM leukemia 23.1% | MOLT-4 leukemia 54.3%

CCCCC/C(C=C(C#N)C#N)=C/c1ccccc1
inactive: SK-MEL-2 melanoma 82.4% | EKVX NSCLC 106% | SN12C renal 81.1% | UO-31 renal 34.7% | TK-10 renal 105% | ACHN renal 41.6% | CAKI-1 renal 81.4% | A498 renal 112% | CCRF-CEM leukemia 13.9% | MOLT-4 leukemia 13.4%

CC[C@]1(O)C[C@@H]2CN(CCc3c([nH]c4ccccc34)[C@@](C(=O)OC)(c3cc4c(cc3OC)N(C)[C@H]3[C@@](O)(C(N)=O)[C@H](O)[C@]5(CC)[C@@H]6C[C@@H]6CN6CC[C@]43[C@@H]65)C2)C1
active: A498 renal -7.44%
inactive: SK-MEL-2 melanoma 22.4% | EKVX NSCLC 41.1% | SN12C renal 27.6% | UO-31 renal 50% | TK-10 renal 53.5% | ACHN renal 33% | CAKI-1 renal 32.8% | CCRF-CEM leukemia 17.7% | MOLT-4 leukemia 17.1%

Cc1ccc(/C=C2\SC(=S)N(CC(=O)NCCCN3CCOCC3)C2=O)cc1
inactive: SK-MEL-2 melanoma 107% | EKVX NSCLC 93.7% | SN12C renal 92.1% | UO-31 renal 83.9% | TK-10 renal 117% | ACHN renal 90.5% | CAKI-1 renal 89.4% | A498 renal 96.1% | CCRF-CEM leukemia 104% | MOLT-4 leukemia 101%
